# Experimental data from the supplement of paper PMC12350171.
# Counter-ions that a name gives are not always drawn.
# Tested on: Haemophilus parainfluenzae
# Assay: growth AUC normalised to DMSO control (fraction of control); higher = less growth inhibition, active = hit call of the paper
# Settings: 20 µM;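 active = AUC significantly below DMSO controls by Student t-fit with adjusted P under 0.01; inactive = not significantly reduced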
# Outline: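 Three biological replicates were carried out, with OD578 read hourly for 24 h. Before inoculation at a starting OD578 of 0.01, pathogens were passaged anaerobically twice; plates were pre-reduced mGAM containing 20 μM compound and 1% DMSO, sealed with breathable membranes, and the Haemophilus parainfluenzae medium carried added hemin and NAD. Area under each growth curve was calculated by the trapezoidal rule up to the exponential-to-stationary transition and normalised to DMSO controls on the same plate.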
row,SMILES,growth AUC normalised to DMSO control
1,CC(=O)OCC(=O)[C@@]1(O)CC[C@H]2[C@@H]3CCC4=CC(=O)CC[C@]4(C)[C@H]3[C@@H](O)C[C@@]21C [Cortisol acetate],1.02 (inactive)
2,O=C(O)/C=C/c1ccc(Cn2ccnc2)cc1 [Ozagrel hydrochloride],1.03 (inactive)
3,CC(=O)[C@H]1CC[C@H]2[C@@H]3CC=C4C[C@@H](O)CC[C@]4(C)[C@H]3CC[C@]12C [Pregnenolone],1.01 (inactive)
4,CN(C)CCC=C1c2ccccc2C=Cc2ccccc21 [Cyclobenzaprine hydrochloride],0.893 (inactive)
5,Clc1ccc(Cn2c(CN3CCCC3)nc3ccccc32)cc1 [Clemizole hydrochloride],0.982 (inactive)
6,CC(=O)OCC(=O)[C@@]1(O)[C@H](C)C[C@H]2[C@@H]3CCC4=CC(=O)C=C[C@]4(C)[C@@]3(F)[C@@H](O)C[C@@]21C [Dexamethasone acetate],1.03 (inactive)
7,COc1ccccc1OCCNCC(O)COc1cccc2[nH]c3ccccc3c12 (stereo unspecified) [Carvedilol],0.963 (inactive)
8,O=C(O)c1ccccc1OP(=O)(O)O [Fosfosal],0.998 (inactive)
9,CCOC(=O)C1=C(COCCN)NC(C)=C(C(=O)OC)C1c1ccccc1Cl (stereo unspecified) [Amlodipine],0.989 (inactive)
10,CCCCNc1ccc(C(=O)OCCOCCOCCOCCOCCOCCOCCOCCOCCOC)cc1 [Benzonatate],1 (inactive)
11,CN1CCc2cccc3c2[C@H]1Cc1ccc(O)c(O)c1-3 [R(-) Apomorphine hydrochloride hemihydrate],1.05 (inactive)
12,O=P(O)(O)C(Cl)(Cl)P(=O)(O)O [Clodronate disodium],0.965 (inactive)
13,NCCCC[C@H](N[C@@H](CCc1ccccc1)C(=O)O)C(=O)N1CCC[C@H]1C(=O)O [Lisinopril],0.992 (inactive)
14,CC(=O)Nc1ccc(O)cc1 [Acetaminophen],0.952 (inactive)
15,C[C@H](CCC(=O)O)[C@H]1CC[C@H]2[C@@H]3[C@@H](O)C[C@@H]4C[C@H](O)CC[C@]4(C)[C@H]3CC[C@]12C [Urosiol],1.01 (inactive)
16,CO/N=C(\C(=O)N[C@@H]1C(=O)N2C(C(=O)O)=C(C[N+]3(C)CCCC3)CS[C@H]12)c1csc(N)n1 [Cefepime hydrochloride],0.0407 (active)

row,SMILES,growth AUC normalised to DMSO control
1,C[n+]1ccccc1/C=N/O [Pralidoxime chloride],0.915 (inactive)
2,N=C(N)NC(=N)NCCc1ccccc1 [Phenformin hydrochloride],1.04 (inactive)
3,COc1cc(NS(=O)(=O)c2ccc(N)cc2)nc(OC)n1 [Sulfadimethoxine],0.98 (inactive)
4,CCOC(=O)[C@H](CCc1ccccc1)N[C@H]1CCc2ccccc2N(CC(=O)O)C1=O [Benazepril hydrochloride],0.995 (inactive)
5,Cc1ccccc1C(OCCN(C)C)c1ccccc1 (stereo unspecified) [Orphenadrine hydrochloride],0.954 (inactive)
6,Cn1c(=O)c2[nH]cnc2n(C)c1=O [Aminophylline],1.04 (inactive)
7,O=C1O[C@H]([C@@H](O)CO)C(O)=C1O [Ascorbic acid],1.06 (inactive)
8,CCC(C)n1ncn(-c2ccc(N3CCN(c4ccc(OCC5COC(Cn6cncn6)(c6ccc(Cl)cc6Cl)O5)cc4)CC3)cc2)c1=O (stereo unspecified) [Itraconazole],1.09 (inactive)
9,CCCCC(C)(O)C/C=C/[C@H]1[C@H](O)CC(=O)[C@@H]1CCCCCCC(=O)OC (mixture of isomers) [Misoprostol],1.02 (inactive)
10,COCCCOc1ccnc(C[S+]([O-])c2nc3ccccc3[nH]2)c1C (stereo unspecified) [Rabeprazole sodium salt],0.985 (inactive)
11,NC1CCN(c2nc3c(cc2F)c(=O)c(C(=O)O)cn3-c2ccc(F)cc2F)C1 (stereo unspecified) [Tosufloxacin hydrochloride],0.0424 (active)
12,CCCC(CCC)C(=O)O [Valproic acid],1.04 (inactive)
13,O=C(O)Cc1ccccc1Nc1c(Cl)cccc1Cl [Diclofenac sodium],0.936 (inactive)
14,Cc1cccc(CN2CCN(C(c3ccccc3)c3ccc(Cl)cc3)CC2)c1 (stereo unspecified) [Meclozine dihydrochloride],0.948 (inactive)
15,CC(COc1ccccc1)N(CCCl)Cc1ccccc1 (stereo unspecified) [Phenoxybenzamine hydrochloride],1.01 (inactive)
